Data published in PubChem BioAssay (EPA / NIEHS).
“And” between values parts separate entries of the source, which are not always exact repeats. Identical values can stand only once. Inconclusive results are not listed. Where a structure was tested more than once in an assay, its records may differ in their call. The source made the active and inactive calls. How the source made its calls, unless noted: active means hit-call score of the fitted dose curve at least 0.9, where 1 is the maximum; inactive means score below 0.9.

What was measured:
[1] = ATG_TCF_b_cat_CIS: Attagene CIS-FACTORIAL HepG2 Assay for human T-Cell-Factor with beta-catenin (TCF/b-cat) (AID 2282965); conditions: HepG2 TCF/beta-catenin cis-reporter transcription, actives raise or lower the signal
How it was run: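 Endogenous TCF/LEF activity read as reporter transcript level via RT-PCR and capillary electrophoresis fluorescence in transfected HepG2, 24 h exposure; gain or loss of signal fitted against DMSO controls.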

[2] = ATG_TAL_CIS: Attagene CIS-FACTORIAL HepG2 Assay for human TAL Basal Promoter (AID 2282966); conditions: HepG2 Attagene cis-factorial TAL promoter reporter; actives raise or lower the signal;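 further: background control endpoint measuring basal TAL promoter reporter mRNA not a specific factor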
How it was run: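 Transiently transfected HepG2 (cis-regulated reporter units), 24 h treatment, mRNA read by fluorescent CE after RT-PCR; bidirectional fit, DMSO baseline.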

[3] = ATG_TGFb_CIS: Attagene CIS-FACTORIAL HepG2 Assay for human Transforming Growth Factor (TGF) (AID 2282967); conditions: HepG2 Attagene CIS TGFb reporter, mRNA transcription; actives raise or lower the signal
How it was run: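 HepG2 cells transiently transfected with cis-promoter-driven multiple reporter units measure endogenous TF activity; reporter mRNA quantified at 24 h by RT-PCR, FAM labeling, HpaI digestion and capillary electrophoresis. Bidirectional fit vs DMSO.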

[4] = ATG_VDRE_CIS: Attagene CIS-FACTORIAL HepG2 Assay for human Vitamin D Receptor Element (VDRE) (AID 2282968); conditions: HepG2 VDRE cis-reporter transcription, actives raise or lower the signal
How it was run: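 Readout is VDRE-driven reporter mRNA reflecting endogenous factor activity in human HepG2 cells, sampled 24 h post-dose. Quantification used labelled RT-PCR products separated by capillary electrophoresis; bidirectional analysis relative to DMSO.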

[5] = target: Estrogen receptor (Homo sapiens) (UniProt P03372); assay: ATG_ERa_TRANS: Attagene TRANS-FACTORIAL HepG2 Assay for human Estrogen Receptor alpha (ERa) (AID 2282970; active means hit-call score of the fitted dose curve at least 0.9, where 1 is the maximum); conditions: HepG2 Attagene TRANS ERa GAL4 reporter, mRNA
Sequence of Estrogen receptor (Homo sapiens) (P03372 whole entry, looked up, the tested form may be a part): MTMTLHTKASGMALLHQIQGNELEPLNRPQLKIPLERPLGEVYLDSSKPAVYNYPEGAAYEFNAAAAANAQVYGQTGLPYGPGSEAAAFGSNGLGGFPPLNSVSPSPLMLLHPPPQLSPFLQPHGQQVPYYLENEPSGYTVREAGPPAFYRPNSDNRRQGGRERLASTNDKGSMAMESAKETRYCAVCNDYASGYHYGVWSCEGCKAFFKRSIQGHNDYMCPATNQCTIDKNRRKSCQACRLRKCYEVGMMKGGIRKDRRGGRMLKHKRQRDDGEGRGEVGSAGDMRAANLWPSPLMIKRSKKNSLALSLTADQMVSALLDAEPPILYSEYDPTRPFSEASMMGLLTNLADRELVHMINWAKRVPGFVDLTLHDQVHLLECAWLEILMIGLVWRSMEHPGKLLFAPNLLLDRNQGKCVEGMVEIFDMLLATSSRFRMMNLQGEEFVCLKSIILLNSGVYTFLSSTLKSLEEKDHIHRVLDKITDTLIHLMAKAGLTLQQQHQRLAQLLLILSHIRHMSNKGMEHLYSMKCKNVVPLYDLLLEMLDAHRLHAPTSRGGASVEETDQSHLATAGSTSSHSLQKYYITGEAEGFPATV
How it was run: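 One of 30 multiplexed endpoints from a HepG2 TRANS system, this one reports ERa-Gal4-driven reporter mRNA. Transcripts were quantified 24 hours post-dosing by fluorescent RT-PCR and capillary electrophoresis, with activity scored as induction over DMSO.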

[6] = target: Steroid hormone receptor ERR1 (Homo sapiens) (UniProt P11474); assay: ATG_ERRa_TRANS: Attagene TRANS-FACTORIAL HepG2 Assay for human Estrogen-Related Receptor alpha (ERRa) (AID 2282971; active means hit-call score of the fitted dose curve at least 0.9, where 1 is the maximum); conditions: HepG2 Attagene TRANS reporter, ERRa transactivation
Sequence of Steroid hormone receptor ERR1 (Homo sapiens) (P11474 whole entry, looked up, the tested form may be a part): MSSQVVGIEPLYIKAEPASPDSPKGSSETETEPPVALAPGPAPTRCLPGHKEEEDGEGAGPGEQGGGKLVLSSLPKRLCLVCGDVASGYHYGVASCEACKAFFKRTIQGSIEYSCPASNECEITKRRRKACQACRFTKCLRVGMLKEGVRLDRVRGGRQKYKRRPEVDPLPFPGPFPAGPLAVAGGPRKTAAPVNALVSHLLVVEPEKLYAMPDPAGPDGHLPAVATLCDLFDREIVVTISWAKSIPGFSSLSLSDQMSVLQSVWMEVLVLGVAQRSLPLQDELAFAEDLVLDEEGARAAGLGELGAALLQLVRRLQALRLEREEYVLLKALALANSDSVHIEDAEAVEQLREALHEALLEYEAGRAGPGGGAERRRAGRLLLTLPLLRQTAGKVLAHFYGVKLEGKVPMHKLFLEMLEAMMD
How it was run: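 HepG2 cells transiently transfected with multiplexed GAL4-UAS reporter units reading chimeric ERRa-Gal4 activity; 24 h compound exposure. Reporter mRNA measured by RT-PCR, 6-FAM labelling, HpaI digest and capillary electrophoresis; gain of signal fitted versus DMSO baseline.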

[7] = target: X-box-binding protein 1 (Homo sapiens) (UniProt P17861); assay: ATG_Xbp1_CIS: Attagene CIS-FACTORIAL HepG2 Assay for human X-box Binding Protein 1 (XBP1) (AID 2282972); conditions: HepG2 XBP1 cis-element reporter, Attagene multiplex; actives raise or lower the signal
Sequence of X-box-binding protein 1 (Homo sapiens) (P17861 whole entry, looked up): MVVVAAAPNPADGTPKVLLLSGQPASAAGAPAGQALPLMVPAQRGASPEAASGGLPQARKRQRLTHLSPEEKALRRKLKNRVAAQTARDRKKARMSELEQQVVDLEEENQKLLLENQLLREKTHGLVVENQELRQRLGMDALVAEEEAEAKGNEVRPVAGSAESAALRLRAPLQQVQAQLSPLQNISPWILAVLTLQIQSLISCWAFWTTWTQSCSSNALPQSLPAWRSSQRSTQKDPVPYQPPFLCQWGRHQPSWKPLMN
How it was run: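 Multiplexed cis-reporter readout in transfected HepG2 liver cells. Exposure lasted 24 hours. Activity in either direction was fitted against DMSO as negative control and baseline.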

[8] = ATG_GAL4_TRANS: Attagene TRANS-FACTORIAL HepG2 Assay for GAL4 (Internal Marker) (AID 2282976; active means hit-call score of the fitted dose curve at least 0.9, where 1 is the maximum); conditions: HepG2 Attagene TRANS GAL4 internal marker reporter
How it was run: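 HepG2 cells transiently transfected with multiplexed GAL4-UAS reporter constructs were dosed for 24 h. Reporter mRNA was measured by RT-PCR, 6-FAM primer extension, HpaI digestion and capillary electrophoresis, and gain of signal was fitted relative to DMSO.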

[9] = ATG_M_19_TRANS: Attagene TRANS-FACTORIAL HepG2 Assay for M19 Transcription Factor (Internal Marker) (AID 2282974; active means hit-call score of the fitted dose curve at least 0.9, where 1 is the maximum); conditions: HepG2 Attagene TRANS-FACTORIAL M19 internal marker reporter
How it was run: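 Gain-of-signal in reporter mRNA, relative to DMSO, was scored from capillary electrophoresis fluorescence. HepG2 cells carried transiently transfected multiple reporter transcription units and were incubated with test chemicals for 24 h.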

[10] = target: Estrogen-related receptor gamma (Homo sapiens) (UniProt P62508); assay: ATG_ERRg_TRANS: Attagene TRANS-FACTORIAL HepG2 Assay for human Estrogen-Related Receptor gamma (ERRg) (AID 2282977; active means hit-call score of the fitted dose curve at least 0.9, where 1 is the maximum;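 further: hits increase reporter signal over DMSO so potencies reflect activators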); conditions: HepG2 Attagene TRANS reporter, ERRg transactivation
Sequence of Estrogen-related receptor gamma (Homo sapiens) (P62508 whole entry, looked up, the tested form may be a part): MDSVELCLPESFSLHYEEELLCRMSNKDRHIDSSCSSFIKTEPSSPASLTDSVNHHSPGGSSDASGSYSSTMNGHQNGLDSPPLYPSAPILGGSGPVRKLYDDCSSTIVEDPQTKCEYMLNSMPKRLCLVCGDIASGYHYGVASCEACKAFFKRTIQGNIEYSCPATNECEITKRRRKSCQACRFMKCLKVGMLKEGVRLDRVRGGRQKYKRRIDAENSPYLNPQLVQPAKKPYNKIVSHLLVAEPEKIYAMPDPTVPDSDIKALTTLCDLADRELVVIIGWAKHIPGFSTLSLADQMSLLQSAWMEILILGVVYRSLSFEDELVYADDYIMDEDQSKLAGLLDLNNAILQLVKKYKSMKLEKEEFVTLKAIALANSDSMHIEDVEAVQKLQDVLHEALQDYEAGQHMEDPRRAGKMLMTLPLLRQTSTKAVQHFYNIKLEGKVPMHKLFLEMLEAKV
How it was run: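 Induction of reporter transcripts through a chimeric NR-Gal4 protein is quantified in transfected human HepG2 liver cells after 24 h chemical exposure, using RT-PCR with capillary electrophoresis detection and DMSO as baseline.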

Measured: AC50

CCCCC(CC)C(=O)OCCOCCOCCOC(=O)C(CC)CCCC (stereo not drawn)
inactive: [1] | [2] | [3] | [5] | [6] | [7] | [8]
active: [4] 65.8 µM

Cc1ccc(S(=O)(=O)NC(=O)NN2CCCCCC2)cc1
inactive: [1] | [2] | [3] | [4] | [5] | [7] | [8]

O=C(O)CO
inactive: [1] | [2] | [3] | [4] | [5] | [7] | [9] | [8]

CCCOc1ccc(S(=O)(=O)N2CCN(CC)CC2)cc1-c1nc2c(CC)n(Cc3ccccn3)nc2c(=O)[nH]1
active: [1] 89.8 µM | [4] 2.51 µM
inactive: [2] | [3] | [5] | [7] | [10]

O=C(O)c1cccc(C[C@@H]2COc3ccc(OCc4nc5cc(F)ccc5s4)cc3[C@@H]2O)c1
inactive: [2] | [3] | [4] | [5] | [9]
active: [1] 37.8 µM | [7] 160 µM

CCc1ccc(O)c(C(C)(C)C)c1
inactive: [1] | [2] | [3] | [7] | [9]
active: [4] 43 µM | [5] 24.2 µM

OCc1c[nH]c2ccccc12
active: [4] 5.32 µM [middle of 5 runs] | [5] 5.36 µM [middle of 5 runs]
inactive: [1] | [2] | [3] | [6] | [7] | [9] | [8] | [10]

c1ccc2cc3ccccc3cc2c1
inactive: [1] | [2] | [3] | [4] | [5] | [6] | [7] | [9] | [10]

COS(C)(=O)=O
inactive: [1] | [2] | [3] | [4] | [5] | [7] | [8]

O=C1CN(N=Cc2ccc([N+](=O)[O-])o2)C(=O)N1
active: [1] 21.4 µM | [5] 32.1 µM
inactive: [2] | [3] | [4] | [7] | [9]

CCCCCCCC/C=C\CCCCCCCC(=O)OC[C@@H](O)[C@H]1OC[C@H](O)[C@H]1O
inactive: [1] | [2] | [3] | [4] | [5] | [7] | [9] | [8]

FC(F)(F)COC(OCC(F)(F)F)OCC(F)(F)F
inactive: [1] | [2] | [3] | [4] | [5] | [6] | [7] | [8] | [10]

O=S(=O)(O)c1ccc(N=Nc2c(O)ccc3cc(S(=O)(=O)O)ccc23)cc1
inactive: [1] | [2] | [3] | [4] | [5] | [6] | [7] | [9] | [10]

OC(O)(C(F)C(O)(O)C(F)(F)F)C(F)(F)F
inactive: [1] | [3] | [4] | [5] | [6] | [8] | [10]
active: [1] 3.07 µM | [2] 51.9 µM and 25.8 µM | [5] 194 µM | [7] 61.9 µM and 33 µM

NNC(=O)c1ccncc1
inactive: [1] | [2] | [3] | [4] | [5] | [6] | [7] | [9] | [8] | [10]

CCCCCCCCN(C)C
active: [4] 0.00907 µM
inactive: [1] | [2] | [3] | [5] | [6] | [7] | [9]

Nc1ccn([C@@H]2O[C@H](CO)[C@@H](O)[C@@H]2O)c(=O)n1
active: [5] 40 µM
inactive: [1] | [2] | [3] | [4] | [7] | [9] | [8]

CC(C)c1nnc2ccc(-c3ocnc3-c3cc(F)ccc3F)cn12
active: [4] 37.7 µM
inactive: [1] | [2] | [3] | [5] | [6] | [7] | [10]
